From the supplement of paper PMC9794691

These molecules were tested on PC9 (assay: area under confluence curve of compound monotherapy; compare to DMSO control AUC of the same experiment (AUC (confluence x time, arbitrary))). Conditions: 10 nM; DMSO control AUC in same experiment: 21341.
Protocol: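 compare to DMSO control AUC of the same experiment; Monotherapy arm of the osimertinib DTP screen: EGFR-mutant NSCLC cells were treated with the test compound alone at a fixed dose (highest dose with <50% inhibition of parental cells, or 1 uM), then switched to drug-free medium at the DTP stage. IncuCyte confluence was tracked and AUC computed in Prism. AUC scale depends on experiment duration, so each row carries the same-experiment DMSO control AUC (monotherapy activity = DMSO AUC minus monotherapy AUC). The monotherapy value is shared between screen formats.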

Row | Structure (SMILES) | area under confluence curve
1 | Cn1cc(CNCC2CCN(c3ncc(C(=O)NO)cn3)CC2)c2ccccc21 [Quisinostat] | 17400

Same assay, conditions: 10 nM; DMSO control AUC in same experiment: 27958

Row | Structure (SMILES) | area under confluence curve
2 | Cn1cc(CNCC2CCN(c3ncc(C(=O)NO)cn3)CC2)c2ccccc21 [Quisinostat] | 20800

Same assay, conditions: 10 nM; DMSO control AUC in same experiment: 30002

Row | Structure (SMILES) | area under confluence curve
3 | Cn1cc(CNCC2CCN(c3ncc(C(=O)NO)cn3)CC2)c2ccccc21 [Quisinostat] | 29800

Same assay, conditions: 100 nM; DMSO control AUC in same experiment: 21341

Row | Structure (SMILES) | area under confluence curve
4 | C[C@@]1(C(=O)Nc2ccc(F)nc2)CCCN1c1nc(Nc2cc(C3CC3)n[nH]2)c2cccn2n1 | 20100

Same assay, conditions: 100 nM; DMSO control AUC in same experiment: 28334

Row | Structure (SMILES) | area under confluence curve
5 | CNC(=O)c1cccc(-c2ccc3c(N4CCOC[C@@H]4C)nc(N4CCOC[C@@H]4C)nc3n2)c1 | 24900

Same assay, conditions: 100 nM; DMSO control AUC in same experiment: 30580

Row | Structure (SMILES) | area under confluence curve
6 | C[C@@]1(C(=O)Nc2ccc(F)nc2)CCCN1c1nc(Nc2cc(C3CC3)n[nH]2)c2cccn2n1 | 30100

Same assay, conditions: 100 nM; DMSO control AUC in same experiment: 44384

Row | Structure (SMILES) | area under confluence curve
7 | C/C=C/Cn1cc(-c2cc(OC)c(C(=O)N3CCOCC3)cc2OC)c2cc(C)[nH]c2c1=O | 44600
8 | O=C(NC[C@H](O)CN1CCc2ccccc2C1)c1ccnc(NC2CCC2)c1 | 43300

Same assay, conditions: 100 nM; DMSO control AUC in same experiment: 49143

Row | Structure (SMILES) | area under confluence curve
9 | C[C@@]1(C(=O)Nc2ccc(F)nc2)CCCN1c1nc(Nc2cc(C3CC3)n[nH]2)c2cccn2n1 | 48900

Same assay, conditions: 300 nM; DMSO control AUC in same experiment: 19076

Row | Structure (SMILES) | area under confluence curve
10 | COc1nnc2ccc(N3CCC(c4ccc(OCCN5CCN(C)C(=O)[C@H]5C)cc4)CC3)nn12 | 19200

Same assay, conditions: 300 nM; DMSO control AUC in same experiment: 20197

Row | Structure (SMILES) | area under confluence curve
11 | Nc1nc(Nc2ccc3c(c2)CCC(N2CCCC2)CC3)nn1-c1cc2c(nn1)-c1ccccc1CCC2 (stereo not drawn) | 19600

Same assay, conditions: 300 nM; DMSO control AUC in same experiment: 21594

Row | Structure (SMILES) | area under confluence curve
12 | COc1nnc2ccc(N3CCC(c4ccc(OCCN5CCN(C)C(=O)[C@H]5C)cc4)CC3)nn12 | 20500

Same assay, conditions: 300 nM; DMSO control AUC in same experiment: 28684

Row | Structure (SMILES) | area under confluence curve
13 | Cc1c[nH]c2nc(Nc3ccc(N4CCN(C)CC4)c(F)c3)nc(-c3cccc(CC#N)c3)c12 | 21400

Same assay, conditions: 300 nM; DMSO control AUC in same experiment: 30008

Row | Structure (SMILES) | area under confluence curve
14 | Cc1c[nH]c2nc(Nc3ccc(N4CCN(C)CC4)c(F)c3)nc(-c3cccc(CC#N)c3)c12 | 29700
15 | Nc1nc(Nc2ccc3c(c2)CCC(N2CCCC2)CC3)nn1-c1cc2c(nn1)-c1ccccc1CCC2 (stereo not drawn) | 28200

Same assay, conditions: 300 nM; DMSO control AUC in same experiment: 30578

Row | Structure (SMILES) | area under confluence curve
16 | NC1(C(=O)N[C@@H](CCO)c2ccc(Cl)cc2)CCN(c2nc[nH]c3nccc2-3)CC1 [Capivasertib] | 29000

Same assay, conditions: 300 nM; DMSO control AUC in same experiment: 31840

Row | Structure (SMILES) | area under confluence curve
17 | COc1nnc2ccc(N3CCC(c4ccc(OCCN5CCN(C)C(=O)[C@H]5C)cc4)CC3)nn12 | 31700
18 | NC1(C(=O)N[C@@H](CCO)c2ccc(Cl)cc2)CCN(c2nc[nH]c3nccc2-3)CC1 [Capivasertib] | 30700

Same assay, conditions: 300 nM; DMSO control AUC in same experiment: 43316

Row | Structure (SMILES) | area under confluence curve
19 | Cc1c[nH]c2nc(Nc3ccc(N4CCN(C)CC4)c(F)c3)nc(-c3cccc(CC#N)c3)c12 | 33700
20 | NC1(C(=O)N[C@@H](CCO)c2ccc(Cl)cc2)CCN(c2nc[nH]c3nccc2-3)CC1 [Capivasertib] | 42700

Same assay, conditions: 300 nM; DMSO control AUC in same experiment: 44384

Row | Structure (SMILES) | area under confluence curve
21 | COc1nnc2ccc(N3CCC(c4ccc(OCCN5CCN(C)C(=O)[C@H]5C)cc4)CC3)nn12 | 39700

Same assay, conditions: 300 nM; DMSO control AUC in same experiment: 49189

Row | Structure (SMILES) | area under confluence curve
22 | Cn1cnc2c(F)c(Nc3ccc(Br)cc3Cl)c(C(=O)NOCCO)cc21 [Selumetinib] | 49700

Same assay, conditions: 300 nM; DMSO control AUC in same experiment: 88996

Row | Structure (SMILES) | area under confluence curve
23 | CN(C)C(=O)c1cc2cnc(Nc3ccc(N4CCNCC4)cn3)nc2n1C1CCCC1 [Ribociclib] | 88200

Same assay, conditions: 1000 nM; DMSO control AUC in same experiment: 21594

Row | Structure (SMILES) | area under confluence curve
24 | Cc1cc2cc(C(=O)c3cnn(-c4cnc(Oc5c(F)cccc5F)cc4C)c3N)[nH]c2cc1NS(C)(=O)=O | 18400
25 | COc1cc(CCc2cc(NC(=O)c3ccc(N4CC(C)NC(C)C4)cc3)n[nH]2)cc(OC)c1 (stereo not drawn) | 20200

Same assay, conditions: 1000 nM; DMSO control AUC in same experiment: 26668

Row | Structure (SMILES) | area under confluence curve
26 | COc1cc(CCc2cc(NC(=O)c3ccc(N4CC(C)NC(C)C4)cc3)n[nH]2)cc(OC)c1 (stereo not drawn) | 28200
27 | COc1ccc(CCc2nc3cc(-c4c(C)noc4C)ccc3n2C[C@H](C)N2CCOCC2)cc1Cl | 28400

Same assay, conditions: 1000 nM; DMSO control AUC in same experiment: 27958

Row | Structure (SMILES) | area under confluence curve
28 | CN1CCN(c2nc(C3=C(c4c[nH]c5ccccc45)C(=O)NC3=O)c3ccccc3n2)CC1 [Sotrastaurin] | 27000

Same assay, conditions: 1000 nM; DMSO control AUC in same experiment: 28684

Row | Structure (SMILES) | area under confluence curve
29 | COc1cc2nc(C)nc(N[C@H](C)c3cc(N)cc(C(F)(F)F)c3)c2cc1O[C@H]1CCOC1 | 28300

Same assay, conditions: 1000 nM; DMSO control AUC in same experiment: 29345

Row | Structure (SMILES) | area under confluence curve
30 | CS(=O)(=O)CCNCc1ccc(-c2ccc3ncnc(Nc4ccc(OCc5cccc(F)c5)c(Cl)c4)c3c2)o1 [Lapatinib] | 20900

Same assay, conditions: 1000 nM; DMSO control AUC in same experiment: 30604

Row | Structure (SMILES) | area under confluence curve
31 | Cc1cc2ncnn2cc1Nc1ncc2c(n1)n(C1CCOCC1)c(=O)n2C | 30500

Same assay, conditions: 1000 nM; DMSO control AUC in same experiment: 31219

Row | Structure (SMILES) | area under confluence curve
32 | CN(C)C/C=C/C(=O)Nc1ccc(C(=O)Nc2cccc(Nc3ncc(Cl)c(-c4c[nH]c5ccccc45)n3)c2)cc1 | 31000

Same assay, conditions: 1000 nM; DMSO control AUC in same experiment: 31239

Row | Structure (SMILES) | area under confluence curve
33 | O=C(CCCCCCC(=O)Nc1ccccc1)NO [Vorinostat] | 29400

Same assay, conditions: 1000 nM; DMSO control AUC in same experiment: 31840

Row | Structure (SMILES) | area under confluence curve
34 | CCOC(=O)c1ccnc(CNCC(=O)N(CC)CCN(C)C)c1 | 30800

Same assay, conditions: 1000 nM; DMSO control AUC in same experiment: 43316

Row | Structure (SMILES) | area under confluence curve
35 | C[C@@H](c1ccc2nccn2c1)n1nnc2ncc(-c3cnn(C)c3)nc21 [Savolitinib] | 43600

Same assay, conditions: 1000 nM; DMSO control AUC in same experiment: 48219

Row | Structure (SMILES) | area under confluence curve
36 | O=C(CCCCCCC(=O)Nc1ccccc1)NO [Vorinostat] | 47800
37 | COc1ccc(CCc2nc3cc(-c4c(C)noc4C)ccc3n2C[C@H](C)N2CCOCC2)cc1Cl | 49000

Same assay, conditions: 1000 nM; DMSO control AUC in same experiment: 72888

Row | Structure (SMILES) | area under confluence curve
38 | COc1ccc(CCc2nc3cc(-c4c(C)noc4C)ccc3n2C[C@H](C)N2CCOCC2)cc1Cl | 72800
